Results as given in PubChem BioAssay (EPA / NIEHS).
Results filed as inconclusive are left out. Activity calls are given as the source filed them. Rule for the calls, unless noted: active = hit-call score of the fitted dose curve at least 0.9, where 1 is the maximum; inactive = score below 0.9.

Columns and labels:
[1] = read-out: Nuclear factor erythroid 2-related factor 2 (Homo sapiens) (UniProt Q16236); assay: LTEA_HepaRG_NFE2L2: Life Technologies and Expression Analysis (LTEA) Assay for Nuclear factor erythroid 2-related factor 2 (NFE2L2) Transcription Factor using HepaRG (AID 2283527); conditions: mRNA level, 48 h; actives raise or lower the signal;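 note: TaqMan qRT-PCR transcript level normalised to ACTB GAPDH and POLR2A housekeeping genes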
How it was run: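 Differentiated human HepaRG cells, serum-free induction medium, exposed 48 h in duplicate to eight half-log concentrations up to 100 uM in 0.5% DMSO. NFE2L2 mRNA by Fluidigm TaqMan qRT-PCR, normalised to ACTB, GAPDH, POLR2A; bidirectional change versus DMSO.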

[2] = read-out: succinate dehydrogenase complex iron sulfur subunit B (SDHB), SDHB (gene 6390); assay: LTEA_HepaRG_SDHB: Life Technologies and Expression Analysis (LTEA) Assay for succinate dehydrogenase complex iron sulfur subunit B (SDHB) using HepaRG (AID 2283528); conditions: mRNA level, 48 h; actives raise or lower the signal
How it was run: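 Readout is SDHB transcript level by qRT-PCR, normalised to three housekeeping genes and fitted bidirectionally against 0.5% DMSO vehicle. Human HepaRG cells were treated for 48 h at up to 100 uM.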

[3] = read-out: Signal transducer and activator of transcription 3 (Homo sapiens) (UniProt P40763); assay: LTEA_HepaRG_STAT3: Life Technologies and Expression Analysis (LTEA) Assay for Signal transducer and activator of transcription (STAT3) using HepaRG (AID 2283529); conditions: mRNA level, 48 h; actives raise or lower the signal
How it was run: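 Differentiated HepaRG cells, serum-free induction medium, dosed 48 h in duplicate, 8 half-log concentrations from 100 uM in 0.5% DMSO. STAT3 mRNA by qRT-PCR, normalised to ACTB, GAPDH, POLR2A; bidirectional fit versus DMSO.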

[4] = read-out: solute carrier (SLCO1B1), SLCO1B1 (gene 10599); assay: LTEA_HepaRG_SLCO1B1: Life Technologies and Expression Analysis (LTEA) Assay for solute carrier (SLCO1B1) using HepaRG (AID 2283530); conditions: mRNA level, 48 h; actives raise or lower the signal
How it was run: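 HepaRG, serum-free induction medium, 48 h dosing, 8-pt half-log from 100 uM, 0.5% DMSO vehicle, duplicates. Readout: SLCO1B1 mRNA, qRT-PCR, ACTB/GAPDH/POLR2A normalization; up or down fit vs DMSO.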

[5] = read-out: sulfotransferase 2A1 (SULT2A1), SULT2A1 (gene 6822); assay: LTEA_HepaRG_SULT2A1: Life Technologies and Expression Analysis (LTEA) Assay for sulfotransferase 2A1 (SULT2A1) using HepaRG (AID 2283531); conditions: mRNA level, 48 h; actives raise or lower the signal
How it was run: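 Transcript levels of SULT2A1, quantified by qRT-PCR and normalized to three housekeeping genes, serve as the readout. Human HepaRG cultures receive test chemicals for 48 h at up to 100 uM in half-log steps, with 0.5% DMSO vehicle.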

[6] = read-out: Transforming Growth Factor (TGFA), TGFA (gene 7039); assay: LTEA_HepaRG_TGFA: Life Technologies and Expression Analysis (LTEA) Assay for Transforming Growth Factor (TGFA) using HepaRG (AID 2283532); conditions: mRNA level, 48 h; actives raise or lower the signal
How it was run: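 Differentiated HepaRG cells exposed 48 hours in serum-free induction medium, 0.5% DMSO vehicle, 8-point half-log series from 100 uM, in duplicate. TGFA mRNA by TaqMan qRT-PCR, normalised to ACTB, GAPDH, POLR2A; bidirectional fit versus DMSO.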

[7] = read-out: Transforming Growth Factor (TGFB1), TGFB1 (gene 7040); assay: LTEA_HepaRG_TGFB1: Life Technologies and Expression Analysis (LTEA) Assay for Transforming Growth Factor (TGFB1) Transporter using HepaRG (AID 2283533); conditions: mRNA level, 48 h; actives raise or lower the signal
How it was run: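 HepaRG, 48 h post-plating, switched to serum-free induction medium; chemicals 100 uM top, half-log, 8 pts, 0.5% DMSO, dup; 48 h exposure; RNA → Fluidigm TaqMan qRT-PCR; norm ACTB/GAPDH/POLR2A; bidirectional fit vs DMSO.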

[8] = read-out: TIMP1, TIMP1 (gene 7076); assay: LTEA_HepaRG_TIMP1: Life Technologies and Expression Analysis (LTEA) Assay for TIMP1 using HepaRG (AID 2283534); conditions: mRNA level, 48 h; actives raise or lower the signal;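 note: TaqMan qRT-PCR signal normalized to ACTB GAPDH and POLR2A housekeeping genes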
How it was run: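 Readout is TIMP1 mRNA level measured by qRT-PCR and normalized to three housekeeping genes. Human HepaRG cells were treated for 48 h in duplicate at eight concentrations up to 100 uM (0.5% DMSO); gain or loss fitted against DMSO.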

[9] = read-out: Tumor necrosis factor receptor 1 (TNFRSF1A), TNFRSF1A (gene 7132); assay: LTEA_HepaRG_TNFRSF1A: Life Technologies and Expression Analysis (LTEA) Assay for Tumor necrosis factor receptor 1 (TNFRSF1A) using HepaRG (AID 2283535); conditions: mRNA level, 48 h; actives raise or lower the signal
How it was run: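 Read-out is TNFRSF1A transcript level by TaqMan qRT-PCR, normalized to three housekeeping genes, scored as gain or loss of signal versus 0.5% DMSO. Human HepaRG cells received test chemicals for 48 h at up to 100 uM (half-log series).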

[10] = read-out: Thyroid Hormone Responsive (THRSP), THRSP (gene 7069); assay: LTEA_HepaRG_THRSP: Life Technologies and Expression Analysis (LTEA) Assay for Thyroid Hormone Responsive (THRSP) using HepaRG (AID 2283536); conditions: mRNA level, 48 h; actives raise or lower the signal
How it was run: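 Differentiated HepaRG cells treated 48 h in serum-free induction medium with 8 half-log concentrations up to 100 uM (0.5% DMSO), duplicates. THRSP mRNA by TaqMan qRT-PCR normalised to ACTB, GAPDH, POLR2A; bidirectional fit versus DMSO.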

[11] = read-out: Cellular tumor antigen p53 (Homo sapiens) (UniProt P04637); assay: LTEA_HepaRG_TP53: Life Technologies and Expression Analysis (LTEA) Assay for Tumor Protein P53 (TP53) using HepaRG (AID 2283537); conditions: mRNA level, 48 h; actives raise or lower the signal
How it was run: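 Read-out is TP53 transcript level by microfluidic qRT-PCR, normalised to three housekeeping genes and fitted bidirectionally against DMSO. Human HepaRG cells received compounds for 48 h, highest concentration 100 uM.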

[12] = read-out: UDP glucuronosyltransferase (UGT1A1), UGT1A1 (gene 54658); assay: LTEA_HepaRG_UGT1A1: Life Technologies and Expression Analysis (LTEA) Assay for UDP glucuronosyltransferase (UGT1A1) using HepaRG (AID 2283538); conditions: mRNA level, 48 h; actives raise or lower the signal
How it was run: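 Readout is UGT1A1 transcript level by qRT-PCR, normalized to three housekeeping genes, after 48 h chemical treatment of HepaRG cells. Concentrations ran from 100 uM down in half-log steps with 0.5% DMSO, and gain or loss relative to DMSO was fitted.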

[13] = read-out: UDP glucuronosyltransferase (UGT1A6), UGT1A6 (gene 54578); assay: LTEA_HepaRG_UGT1A6: Life Technologies and Expression Analysis (LTEA) Assay for UDP glucuronosyltransferase (UGT1A6) using HepaRG (AID 2283539); conditions: mRNA level, 48 h; actives raise or lower the signal
How it was run: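 HepaRG, 48 h post-plating switch to serum-free induction medium; chemical 48 h, 100 uM top, half-log x8, duplicate, 0.5% DMSO. Phenobarbital 1mM induction control. UGT1A6 mRNA by TaqMan qRT-PCR; gain/loss fit vs DMSO.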

[14] = read-out: X-box binding protein 1 (XBP1), XBP1 (gene 7494); assay: LTEA_HepaRG_XBP1: Life Technologies and Expression Analysis (LTEA) Assay for X-box binding protein 1 (XBP1) using HepaRG (AID 2283540); conditions: mRNA level, 48 h; actives raise or lower the signal
How it was run: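 Transcript levels of XBP1, measured by qRT-PCR and normalised to three housekeeping genes, were fitted bidirectionally relative to 0.5% DMSO controls. Human HepaRG cells received eight-point half-log dilutions from 100 uM for 48 h.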

[15] = LTEA_HepaRG_LDH_cytotoxicity: Cytotoxicity Assessment in the Life Technologies and Expression Analysis (LTEA) Assay (AID 2283563; active = hit-call score of the fitted dose curve at least 0.9, where 1 is the maximum)
How it was run: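 Cells were thawed and plated for 48 h. Medium was then replaced with serum-free induction medium. Chemicals (8 half-log points, maximum 100 uM, 0.5% DMSO) were added in duplicate for 48 h, after which spent medium was assayed for LDH.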

[16] = Tanguay_ZF_120hpf_MORT_legacy: (Legacy) Oregon State University Tanguay Lab 120 Hour Post-fertilization zebrafish Assay for Mortality (AID 2283633; active = hit-call score of the fitted dose curve at least 0.9, where 1 is the maximum)
How it was run: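 5D WT zebrafish, chorion removed 4 hpf; 1 embryo/well from 6 hpf; static exposure to 120 hpf, 28C, dark, sealed. Final DMSO 0.64%. Readout: binary mortality, brightfield, 24 + 120 hpf; DMSO as negative control.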

[17] = Tanguay_ZF_120hpf_YSE_legacy: (Legacy) Oregon State University Tanguay Lab 120 Hour Post-fertilization zebrafish Assay for Yolk Sac Edema (AID 2283634; active = hit-call score of the fitted dose curve at least 0.9, where 1 is the maximum)
How it was run: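 Dechorionate (pronase, 4 hpf) → place one 6 hpf embryo per well → static compound exposure, sealed and foil-covered, 28C, to 120 hpf → record yolk sac edema as present or absent. Final DMSO 0.64%.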

[18] = Tanguay_ZF_120hpf_EYE_legacy: (Legacy) Oregon State University Tanguay Lab 120 Hour Post-fertilization zebrafish Assay for Eye Malformation (AID 2283636; active = hit-call score of the fitted dose curve at least 0.9, where 1 is the maximum;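 note: binary presence or absence of eye malformation scored by brightfield in 120 hpf larvae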)
How it was run: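 Dechorionated Tropical 5D zebrafish embryos, one per well from 6 hpf, static exposure to 120 hpf at 28C, 0.64% DMSO. Eye malformation scored present/absent by brightfield; dead embryos not scored.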

[19] = Tanguay_ZF_120hpf_SNOU_legacy: (Legacy) Oregon State University Tanguay Lab 120 Hour Post-fertilization zebrafish Assay for Snout Malformation (AID 2283637; active = hit-call score of the fitted dose curve at least 0.9, where 1 is the maximum)
How it was run: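 Dechorionated tropical 5D wild-type zebrafish embryos exposed statically from 6 to 120 hpf at 28C, one per well, in 0.64% DMSO. Snout malformation scored as present/absent by brightfield at 120 hpf; dead embryos not scored.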

[20] = Tanguay_ZF_120hpf_JAW_legacy: (Legacy) Oregon State University Tanguay Lab 120 Hour Post-fertilization zebrafish Assay for Jaw Malformation (AID 2283638; active = hit-call score of the fitted dose curve at least 0.9, where 1 is the maximum)
How it was run: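 Steps: dechorionate 4 hpf embryos (pronase); plate 1/well at 6 hpf; add test chemical, 0.64% DMSO final; seal, cover, hold at 28C statically to 120 hpf; score jaw defect presence/absence microscopically. Dead embryos not scored.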

Measured: outcome

Signal transducer and activator of transcription 3 (Homo sapiens), sequence (P40763 whole entry, looked up): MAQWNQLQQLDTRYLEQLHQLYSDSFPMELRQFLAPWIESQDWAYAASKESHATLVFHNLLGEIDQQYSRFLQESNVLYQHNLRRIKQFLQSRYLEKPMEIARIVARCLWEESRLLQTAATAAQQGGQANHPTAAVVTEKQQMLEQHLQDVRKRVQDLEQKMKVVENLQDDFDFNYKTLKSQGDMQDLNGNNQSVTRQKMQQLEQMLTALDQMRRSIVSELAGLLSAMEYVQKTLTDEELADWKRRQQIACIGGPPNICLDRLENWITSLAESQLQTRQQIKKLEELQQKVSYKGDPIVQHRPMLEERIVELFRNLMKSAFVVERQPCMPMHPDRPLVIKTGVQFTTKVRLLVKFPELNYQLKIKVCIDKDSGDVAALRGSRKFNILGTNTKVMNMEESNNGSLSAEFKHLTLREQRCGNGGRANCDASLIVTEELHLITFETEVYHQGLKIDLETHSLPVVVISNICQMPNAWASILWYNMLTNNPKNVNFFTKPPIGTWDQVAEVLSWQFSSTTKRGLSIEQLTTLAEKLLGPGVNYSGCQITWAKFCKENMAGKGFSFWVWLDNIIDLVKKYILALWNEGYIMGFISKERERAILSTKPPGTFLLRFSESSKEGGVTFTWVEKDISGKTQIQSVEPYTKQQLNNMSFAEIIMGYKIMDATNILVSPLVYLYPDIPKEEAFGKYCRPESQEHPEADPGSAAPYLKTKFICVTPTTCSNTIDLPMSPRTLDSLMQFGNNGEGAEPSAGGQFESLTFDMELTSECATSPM
Nuclear factor erythroid 2-related factor 2 (Homo sapiens), sequence (Q16236 whole entry, looked up): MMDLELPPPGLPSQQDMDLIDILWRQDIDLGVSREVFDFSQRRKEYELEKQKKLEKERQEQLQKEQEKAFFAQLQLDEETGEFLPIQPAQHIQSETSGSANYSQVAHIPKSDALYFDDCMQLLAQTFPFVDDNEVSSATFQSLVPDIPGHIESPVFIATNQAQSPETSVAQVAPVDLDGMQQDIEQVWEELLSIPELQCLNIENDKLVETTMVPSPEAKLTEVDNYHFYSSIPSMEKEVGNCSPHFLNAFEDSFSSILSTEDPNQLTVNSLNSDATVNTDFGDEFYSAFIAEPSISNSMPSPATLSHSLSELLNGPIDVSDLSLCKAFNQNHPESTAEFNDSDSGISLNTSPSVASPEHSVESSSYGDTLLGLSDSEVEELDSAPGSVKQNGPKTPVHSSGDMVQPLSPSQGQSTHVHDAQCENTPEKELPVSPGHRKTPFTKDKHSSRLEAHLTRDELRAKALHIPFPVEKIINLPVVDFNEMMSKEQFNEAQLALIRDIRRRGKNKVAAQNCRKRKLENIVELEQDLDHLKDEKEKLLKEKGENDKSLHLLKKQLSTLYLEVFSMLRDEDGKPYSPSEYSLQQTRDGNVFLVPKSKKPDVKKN
Cellular tumor antigen p53 (Homo sapiens), sequence (P04637 whole entry, looked up): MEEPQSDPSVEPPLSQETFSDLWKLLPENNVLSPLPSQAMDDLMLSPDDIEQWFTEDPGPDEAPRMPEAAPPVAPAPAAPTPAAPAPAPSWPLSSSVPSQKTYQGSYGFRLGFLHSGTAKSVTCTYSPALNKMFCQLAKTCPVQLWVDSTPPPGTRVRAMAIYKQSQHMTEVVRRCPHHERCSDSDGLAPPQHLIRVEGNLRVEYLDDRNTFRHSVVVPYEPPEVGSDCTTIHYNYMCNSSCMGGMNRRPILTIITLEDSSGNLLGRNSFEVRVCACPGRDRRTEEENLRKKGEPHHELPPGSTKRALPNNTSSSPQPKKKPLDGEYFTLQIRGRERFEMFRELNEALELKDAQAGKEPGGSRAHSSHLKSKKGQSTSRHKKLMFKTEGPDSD

CCC(C)=NO
inactive: all assays above
